Measurements as given in PubChem BioAssay (NCATS).
Results filed as inconclusive are left out. Activity calls are given as the source filed them. The call rests on the fitted dose curve; in most records, active means well fitted curve in the direction sought with a large enough effect; inconclusive means small, poorly fitted or top-dose-only effect, or another doubt; inactive means no such curve, though single readings can be large; an effect the other way counts as inactive or inconclusive.

Columns and labels:
[1] = target: Phospholipid hydroperoxide glutathione peroxidase GPX4 (Homo sapiens) (UniProt P36969); experiment: Primary qHTS Assay for Inhibitors of Recombinant Selenoprotein Glutathione Peroxidase 4 (GPX4) (AID 1845192); further: nearly all actives have a fitted effect of over 65% in size; on activity change, negative = inhibition: series mostly up to about 50 µM; on the % scale 0 is the no-effect control and ±100 the full control effect
Chain of Phospholipid hydroperoxide glutathione peroxidase GPX4 (Homo sapiens) (P36969 whole entry, looked up): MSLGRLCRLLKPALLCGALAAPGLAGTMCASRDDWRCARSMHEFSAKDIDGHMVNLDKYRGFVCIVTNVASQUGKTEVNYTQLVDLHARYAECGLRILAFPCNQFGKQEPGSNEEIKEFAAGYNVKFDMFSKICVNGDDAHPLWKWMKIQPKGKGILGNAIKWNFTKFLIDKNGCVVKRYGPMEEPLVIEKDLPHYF
Method in brief: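 NADPH consumption followed by fluorescence at 340/450 nm, t=0 and after 15 min at room temperature. Reaction started with cumene hydroperoxide (0.5 mM final) after 30 min compound–GPX4 preincubation; final 200 nM GPX4, 100 nM GR, 1 mM GSH, 0.5 mM NADPH.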

[2] = target: Luciferin 4-monooxygenase (Photinus pyralis) (UniProt P08659); experiment: Primary firefly luciferase (FLuc) qHTS assay for identification of artifact compounds. (AID 1845220); further: nearly all actives have a fitted effect of over 60% in size;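 on activity change, negative = inhibition: series mostly up to about 54 µM; plate controls were DMSO vehicle for no effect and no enzyme for full effect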
Method in brief: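 Cell-free, 1536-well qHTS. Buffer pH 7.6 with 0.01% Tween-20 and 0.05% BSA; 10 uM D-luciferin, 10 uM ATP; 10 nM P. pyralis luciferase; luminescence after 5 min.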

[3] = Primary fluorescence-based thiol-reactive (MSTI) qHTS assay for identification of artifact compounds. (AID 1845221); further: nearly all actives have a fitted effect of over 65% in size; further: potency means the concentration at half of the fitted maximal effect;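 on activity change, negative = thiol reactive: series mostly up to about 54 µM; thiol-reactive compounds lower the probe fluorescence signal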
Method in brief: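 A multi-concentration qHTS design tested compounds against 4 uM MSTI, pH 7.4 phosphate-buffered saline. Plates were protected from light for 1 h at room temperature before imaging fluorescence.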

[4] = test system: Nanoluciferase (engineered Oplophorus gracilirostris luciferase); experiment: Primary Nanoluciferase (NLuc) qHTS assay for identification of artifact compounds. (AID 1845222);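 further: series mostly up to about 54 µM; 0% = DMSO and -100% = no enzyme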
Method in brief: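 Compounds are pinned into diluted (1:55) conditioned medium of NLuc-expressing S16 cells and held 15 min at room temperature protected from light. Nano-Glo substrate follows, and luminescence is read 5 min later.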

CN(C)c1ccc2c(c1)OC(N)=C(C#N)C2c1cccc(C(F)(F)F)c1 (centres undefined)
inactive: Potency [1] | Potency [2] | Potency [4]
active: Potency [3] 2.12 µM

Cc1cc2c(F)c(Oc3ncnn4cc(OCC(C)O)c(C)c34)ccc2[nH]1 (centres undefined)
inactive: Potency [1] | Potency [2] | Potency [3] | Potency [4]

CNC(C)C(=O)NC(C(=O)N1CCCC1c1nc(C(=O)c2ccc(F)cc2)cs1)C1CCCCC1 (centres undefined)
inactive: Potency [1] | Potency [2] | Potency [3] | Potency [4]

COc1cc(N2CCC(N3CCN(C)CC3)CC2)ccc1Nc1ncc(Cl)c(-c2c[nH]c3ccccc23)n1
active: Potency [3] 1.68 µM
inactive: Potency [1] | Potency [2] | Potency [4]

CC1(C)CCC2(C(=O)OC3OCC(O)C(O)C3O)CCC3(C)C(=CCC4C5(C)CC(O)C(OC6OC(COC7OCC(O)C(O)C7O)C(O)C(O)C6O)C(C)(C)C5CCC43C)C2C1 (centres undefined)
inactive: Potency [1] | outcome [2] inactive [at 11.6 µM] | activity change, negative = thiol reactive [3] -15.2% [at 11.5 µM] | activity, negative = inhibition [4] 0.507% [at 11.6 µM]

CC[C@]1(O)CC2CN(CCc3c([nH]c4ccccc34)[C@@](C(=O)OC)(c3cc4c(cc3OC)N(C)[C@H]3[C@@](O)(C(=O)OC)[C@H](OC(C)=O)[C@]5(CC)C=CCN6CC[C@]43[C@@H]65)C2)C1 (some centres undefined)
inactive: Potency [1] | Potency [2] | Potency [3] | Potency [4]

CCOC(=O)C(CCc1ccccc1)NC1CSC(c2cccs2)CN(CC(=O)O)C1=O (centres undefined)
inactive: Potency [1] | Potency [2] | Potency [3] | Potency [4]

COC(=O)C[C@H]1[C@]2(C)C3=C(C)[C@H](c4ccoc4)C[C@H]3O[C@@H]2[C@H](OC(C)=O)C2[C@](C)(C(=O)OC)C=CC(=O)[C@@]21C (some centres undefined)
active: Potency [3] 13 µM
inactive: Potency [1] | Potency [2] | Potency [4]

CC(=O)O[C@H]1[C@@H](O)[C@H](O[C@H]2[C@@H]3C=CO[C@@H](O[C@H]4O[C@@H](CO)[C@H](O)[C@@H](O)[C@@H]4O)[C@@H]3[C@@]3(CO)O[C@@H]23)O[C@@H](C)[C@@H]1OC(=O)/C=C/c1ccccc1
active: Potency [3] 7.93 µM
inactive: Potency [1] | Potency [2] | Potency [4]

C[C@@H]1C(=O)O[C@H]2C[C@]34[C@H]5C[C@@H](C(C)(C)C)[C@]36[C@@H](OC(=O)[C@H]6O)O[C@]4(C(=O)O5)[C@]21O
inactive: Potency [1] | Potency [2] | Potency [3] | Potency [4]

CC(=O)O[C@@H]1[C@@H](O)[C@H](O[C@H]2CC[C@]34C[C@]35CC[C@]3(C)[C@@H]([C@@]6(C)CC[C@@H](C(C)(C)O)O6)[C@@H](O)C[C@@]3(C)[C@@H]5C[C@H](O[C@@H]3O[C@H](CO)[C@@H](O)[C@H](O)[C@H]3O)[C@H]4C2(C)C)OC[C@H]1O
inactive: Potency [1] | Potency [2] | Potency [3] | Potency [4]

CC1OC(OC2C(O)C(OC3CCC4(C)C(CCC5(C)C4CC=C4C6CC(C)(COC7OC(CO)C(O)C(O)C7O)CC(O)C6(C)CCC45C)C3(C)C)OC(C(=O)O)C2O)C(O)C(O)C1OC1OCC(O)C(O)C1O (centres undefined)
inactive: Potency [1] | activity change, negative = inhibition [2] 0.0325% [at 11.6 µM] | activity change, negative = thiol reactive [3] 24.3% [at 11.5 µM] | activity, negative = inhibition [4] -3.08% [at 11.6 µM]

O=C(c1cc2c(cc1F)OC(c1ccc(F)cc1)(c1ccc(Cl)cc1Cl)O2)N1CCOCC1 (centres undefined)
inactive: Potency [1] | Potency [2] | Potency [3] | Potency [4]

CNC(=O)c1ccccc1Nc1nc(Nc2ccc3c(c2OC)CCC[C@@H](N2CCN(CCO)CC2)C3)ncc1Cl
inactive: Potency [1] | Potency [2] | Potency [3] | Potency [4]

CC1(C)CC[C@@]2(C(=O)O[C@@H]3O[C@H](CO)[C@@H](O)[C@H](O)[C@H]3O)C(C1)C1=CCC3[C@@]4(C)CC[C@@H](O[C@@H]5O[C@H](C(=O)O)[C@@H](O[C@@H]6OC[C@@H](O)[C@H](O)[C@H]6O)[C@H](O[C@@H]6OC[C@](O)(CO)[C@H]6O)[C@H]5O)C(C)(C)C4CC[C@@]3(C)[C@]1(C)C[C@H]2O (some centres undefined)
inactive: Potency [1] | outcome [2] inactive [at 11.6 µM] | activity change, negative = thiol reactive [3] 54.8% [at 11.5 µM] | activity, negative = inhibition [4] 1.29% [at 11.6 µM]

COc1cc(O)c([C@@H](CC(=O)N2CC(C)CC(C)C2)c2ccc3c(c2)OCO3)c(OC)c1 (some centres undefined)
inactive: Potency [1] | Potency [2] | Potency [3] | Potency [4]

CC(=O)OC[C@@]12C(=O)C[C@@H](C)[C@]3(C[C@@H](c4ccoc4)O[C@H]3OC(C)=O)[C@H]1CCC[C@]21CO1
inactive: Potency [1] | Potency [2] | Potency [3] | Potency [4]

Oc1ccc(CNc2ccccc2F)c2cccnc12
inactive: Potency [1] | Potency [2] | Potency [4]
active: Potency [3] 3.77 µM

C[C@@H](O)[C@H](NC(=O)c1ccc(C#Cc2ccc(CN3CCOCC3)cc2)cc1)C(=O)NO
inactive: Potency [1] | Potency [2] | Potency [3] | Potency [4]

CC(=O)O[C@@](C)(C(=O)/C=C/C(C)(C)O)[C@H]1[C@H](O)C[C@@]2(C)[C@@H]3CC=C4[C@@H](C=C(O)C(=O)C4(C)C)[C@]3(C)C(=O)C[C@]12C
inactive: Potency [1] | Potency [2] | Potency [3] | Potency [4]

C[C@@H]1O[C@@H](O[C@H]2[C@H](OC(=O)[C@]34CCC(C)(C)C[C@H]3C3=CCC5[C@@]6(C)C[C@H](O)[C@H](O[C@@H]7O[C@H](CO)[C@@H](O)[C@H](O)[C@H]7O)[C@@](C)(CO)C6[C@H](O)C[C@@]5(C)[C@]3(C)C[C@H]4O)OC[C@H](O)[C@@H]2O)[C@H](O)[C@H](O)[C@H]1O[C@@H]1OC[C@@H](O)[C@H](O[C@H]2OC[C@](O)(CO)[C@H]2O)[C@H]1O (some centres undefined)
inactive: activity change, negative = inhibition [1] 1.35% [at 9.73 µM] | activity change, negative = inhibition [2] 2.14% [at 11.6 µM] | activity change, negative = thiol reactive [3] 482% [at 11.5 µM] | activity, negative = inhibition [4] 4.86% [at 11.6 µM]

Cc1cc2c(c(=O)[nH]1)OC(C(O)CC(C)C)O2 (centres undefined)
inactive: Potency [1] | Potency [2] | Potency [3] | Potency [4]

CC1CCC2C(C(=O)O)=COC(O[C@@H]3O[C@H](CO)[C@@H](O)[C@H](O)[C@H]3O)C12 (some centres undefined)
active: Potency [3] 5.85 µM
inactive: Potency [1] | Potency [2] | Potency [4]

C=CC(C)(C)c1[nH]c2ccccc2c1C[C@@H]1NC(=O)[C@H](Cc2c[nH]c3ccccc23)NC1=O
active: Potency [3] 2.32 µM
inactive: Potency [1] | Potency [2] | Potency [4]

C/C=C/C=C/[C@@H]1O[C@](O)([C@H](CC)C(=O)NC/C=C/C=C(\C)[C@@H](OC)[C@@H](C)C2OC(/C=C/C=C/C=C(\C)C(=O)c3c(O)cc[nH]c3=O)[C@H](O)[C@@H]2O)[C@H](O)[C@H](O)C1(C)C (some centres undefined)
inactive: Potency [1] | Potency [2] | Potency [3] | Potency [4]

COc1cccc(C(=O)N2CCN(C(=O)COc3cccc(C)c3)CC2)c1OC
inactive: Potency [1] | Potency [2] | Potency [3] | Potency [4]

CC(=O)NCC(=O)N1C2CCC1c1cc(Nc3ncc(C(F)(F)F)c(NC4CCC4)n3)ccc12 (centres undefined)
inactive: Potency [1] | Potency [2] | Potency [3] | Potency [4]

O=C(OC[C@H]1O[C@H](O[C@]2(CO)O[C@H](CO)[C@@H](O)[C@@H]2O)[C@H](O)[C@@H](O)[C@@H]1O)c1ccccc1
inactive: Potency [1] | Potency [2] | Potency [3] | Potency [4]

C[C@@H]1O[C@@H](O[C@H]2[C@H](O)[C@@H](O)[C@H](OC[C@H]3O[C@@H](OC(=O)[C@]45CCC(C)(C)C[C@H]4C4=CCC6[C@@]7(C)CC[C@H](O[C@@H]8OC[C@H](O)[C@H](O[C@@H]9O[C@H](CO)[C@@H](O)[C@H](O)[C@H]9O)[C@H]8O)[C@@](C)(CO)C7CC[C@@]6(C)[C@]4(C)CC5)[C@H](O)[C@@H](O)[C@@H]3O)O[C@@H]2CO)[C@H](O)[C@H](O)[C@H]1O (some centres undefined)
inactive: activity change, negative = inhibition [1] -3.72% [at 9.73 µM] | activity change, negative = inhibition [2] 2.93% [at 11.6 µM] | activity change, negative = thiol reactive [3] 205% [at 11.5 µM] | activity, negative = inhibition [4] 3.4% [at 11.6 µM]

CC(=O)OC[C@]12[C@H](OC(C)=O)C(=O)[C@@H]3[C@@H](OC(C)=O)[C@@]14O[C@@]3(C)COC(=O)c1cccnc1[C@@H](C)[C@H](C)C(=O)O[C@@H]([C@H](O)[C@@H]2OC(C)=O)[C@]4(C)O
inactive: Potency [1] | Potency [2] | Potency [3] | Potency [4]

C[C@@H]1C[C@@H]2O[C@H]2/C=C\C=C\C(=O)Cc2c(Cl)c(O)cc(O)c2C(=O)O1
inactive: Potency [1] | Potency [2] | Potency [3] | Potency [4]

O=C(C(c1ccccc1)c1ccccc1)N1CCN(CC(O)COc2cccc3ncccc23)CC1 (centres undefined)
inactive: Potency [1] | Potency [2] | Potency [3] | Potency [4]

CC1CCC2C(C)(C)[C@@H](O)CC[C@]2(C)C12Cc1c(O)cc3c(c1O2)CN(C(CCC(=O)O)C(=O)O)C3=O (some centres undefined)
inactive: Potency [1] | Potency [2] | Potency [3] | Potency [4]

Cc1nc([C@](C)(O)CO)sc1-c1cnc(N)c(O[C@H](C)c2cc(F)ccc2-n2nccn2)c1
inactive: Potency [1] | Potency [2] | Potency [3] | Potency [4]

C[C@@H]1O[C@@H](O[C@H]2[C@H](OC(=O)[C@]34CCC(C)(C)C[C@H]3C3=CCC5[C@@]6(C)C[C@H](O)[C@H](O[C@@H]7O[C@H](CO)[C@@H](O[C@H]8OC[C@](O)(CO)[C@H]8O)[C@H](O)[C@H]7O)[C@@](C)(CO)C6[C@H](O)C[C@@]5(C)[C@]3(C)C[C@H]4O)OC[C@H](O)[C@@H]2O)[C@H](O)[C@H](O)[C@H]1O[C@@H]1OC[C@@H](O)[C@H](O[C@@H]2OC[C@](O)(CO)[C@H]2O)[C@H]1O (some centres undefined)
inactive: outcome [1] inactive [at 9.73 µM] | outcome [2] inactive [at 11.6 µM] | activity change, negative = thiol reactive [3] 502% [at 11.5 µM] | activity, negative = inhibition [4] 3.67% [at 11.6 µM]

CC(=O)O[C@H]1CC(C)(C)CC2[C@@]13[C@H](O)C[C@]1(C)[C@@]2(CCC2[C@@]4(C)CC[C@H](O[C@@H]5OC[C@H](O[C@@H]6O[C@H](CO)[C@@H](O)[C@H](O)[C@H]6O[C@@H]6OC[C@@H](O)[C@H](O)[C@H]6O)[C@H](O)[C@H]5O[C@@H]5O[C@H](CO)[C@@H](O)[C@H](O)[C@H]5O)C(C)(C)C4CC[C@]21C)O[C@@H]3O (some centres undefined)
inactive: Potency [1] | activity change, negative = inhibition [2] -0.127% [at 11.6 µM] | activity change, negative = thiol reactive [3] 93.4% [at 11.5 µM] | activity, negative = inhibition [4] 2.06% [at 11.6 µM]
